{
  "source": "PubChem BioAssay AID720517",
  "about": "(National Center for Advancing Translational Sciences (NCATS), 2013)",
  "note": "Records with an inconclusive call do not appear. A number with no mark means an inactive call. The call rests on the fitted dose curve; in most records, active means well fitted activation curve with a large enough effect; inconclusive means small, poorly fitted or top-dose-only effect; inactive means flat fitted curve, though single readings scatter.",
  "data": [
    {"assay": "qHTS for Inhibitors of Cell Surface uPA Generation: FP59 Counterscreen for Cherry-picked Compounds; further: 0% is about no effect", "conditions": "FP59 anthrax toxin cytotoxicity counterscreen, cells; series mostly up to 115 µM; activity (protection from FP59): at the top concentration", "units": {"activity (protection from FP59)": "%"}, "values": [
      {"smiles": "FC(F)(F)Oc1ccc(NC2=NCCCS2)cc1", "activity (protection from FP59)": -1.48},
      {"smiles": "CCCCCn1c(=O)c(C(=O)Nc2ccccn2)c(O)c2ccccc21", "activity (protection from FP59)": -0.573},
      {"smiles": "CCOC(=O)c1ccc(N=Cc2c(O)n(-c3ccc(OC)cc3)c(=S)[nH]c2=O)cc1", "activity (protection from FP59)": -1.58},
      {"smiles": "O=c1[nH]c(=O)n(CCc2ccccc2)c(O)c1C=NC1CC1", "activity (protection from FP59)": -1.46},
      {"smiles": "COc1ccc(-c2nn(CCC#N)cc2C(=O)Nc2cccc([N+](=O)[O-])c2)cc1OC", "activity (protection from FP59)": -1.37},
      {"smiles": "O=C(c1ccc(F)c([N+](=O)[O-])c1)N1CC2CC(C1)c1cccc(=O)n1C2", "note": "(stereo not given)", "activity (protection from FP59)": -1.17},
      {"smiles": "O=P1(NCCCl)OCCCN1CCCl", "note": "(stereo not given)", "activity (protection from FP59)": -0.82},
      {"smiles": "COCC(=O)N1Cc2ccccc2-n2nncc2C1", "activity (protection from FP59)": -1.41},
      {"smiles": "Cc1ccc(-n2c(O)c(C=NCCN3CCNCC3)c(=O)[nH]c2=S)cc1", "activity (protection from FP59)": -1.47},
      {"smiles": "Cc1ccccc1O", "activity (protection from FP59)": -1.37},
      {"smiles": "COc1ccc(-c2nn(CCC#N)cc2C(=O)Nc2ccccc2)cc1OC", "activity (protection from FP59)": -1.33},
      {"smiles": "Cc1ncc(CN2CCCC(C(=O)c3cccc(OC(C)C)c3)C2)s1", "note": "(stereo not given)", "activity (protection from FP59)": -1.32},
      {"smiles": "c1cncc(C2CCCCN2)c1", "note": "(stereo not given)", "activity (protection from FP59)": -0.643},
      {"smiles": "COC(=O)C1=C(c2cccc(OC)c2OC)C[C@@H]2CC[C@H]1N2C(=O)NC1CC1", "activity (protection from FP59)": -1.47},
      {"smiles": "COc1ccccc1N1CCN(Cc2ccc(SC)cc2)CC1", "activity (protection from FP59)": -1.45},
      {"smiles": "C[N+](C)(C)CCOC(=O)CBr", "activity (protection from FP59)": -1.22},
      {"smiles": "Cc1cc(C(=O)NP(=O)(N2CCOCC2)N2CCOCC2)c(C)n1C1CC1", "activity (protection from FP59)": -0.0947},
      {"smiles": "O=c1[nH]c(=O)n(-c2ccc(Cl)cc2)c(O)c1C=Nc1ccc(S(=O)(=O)Nc2nccs2)cc1", "activity (protection from FP59)": -1.39},
      {"smiles": "COc1ccccc1NC(=O)N1C[C@@H]2C[C@@H](C1)c1cccc(=O)n1C2", "activity (protection from FP59)": -1.26},
      {"smiles": "CCOc1ccc(CN2CCN(C(=O)Cc3ccccc3)CC2)cc1", "activity (protection from FP59)": -0.338}
    ]}
  ]
}
